Assay results: PubChem BioAssay AID720560 (Broad Institute, 2013)
Results with a measured potency or affinity are listed apart. Records with an inconclusive call do not appear. Active and inactive are the calls of the source.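 How the source made its calls: active means signal drop whose fitted half-maximal concentration is at most twice the top valid dose; inconclusive means flat moderate drop between 30 and 70 percent, or an unreliable fit; inactive means the rest.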

Experiment: hypoxia HIF reporter signal reduction – HeLa cells, luminescence, dry powder samples, 2158-08, ARNT-TACC3 inhibitor project, dose response (AID 720560)

Structure (SMILES) | outcome
CC1CCN(S(=O)(=O)c2ccc(C(=O)Nc3nnc(-c4ccccn4)o3)cc2)CC1 | inactive
O=C(CSc1ccc(-c2ccccn2)nn1)Nc1ccccc1 | inactive
Cc1ccc(C(=O)Nc2nc(-c3ccccn3)cs2)cc1S(=O)(=O)N1CCOCC1 | inactive
Cc1nnc(NC(=O)c2ccc(S(=O)(=O)N3CCCCC3)cc2)o1 | inactive
CC1CCN(S(=O)(=O)c2ccc(C(=O)Nc3nnc(-c4ccno4)o3)cc2)CC1 | inactive
O=C(CSc1ccc(-c2ccccn2)nn1)NC1CCCCC1 | inactive
O=C(CSc1ccc(-c2ccccn2)nn1)N1CCCC1 | inactive
C=CC1=C(C(=O)O)N2C(=O)[C@@H](NC(=O)/C(=N\O)c3csc(N)n3)[C@H]2SC1 (stereo in doubt) | inactive
Cc1c(C(=O)N(C)C)sc2nc(-c3ccccn3)[nH]c(=O)c12 | inactive
O=C(Nc1nnc(C2=COCCO2)o1)c1ccc(S(=O)(=O)N2CCCCC2)cc1 | inactive
